# Laboratory results: PubChem BioAssay (NCATS)
# Where “and” joins values, the source holds several entries; their conditions need not be identical. Equal entries are not always repeated. Results filed as inconclusive are left out. Where a call stands in place of a potency, no number is given. Where a structure was tested more than once in an assay, its records may differ in their call. Values without a mark were called inactive. Calls of active or inactive are those of the source. The call rests on the fitted dose curve; in most records, active means well fitted inhibition curve with a large enough effect; inconclusive means small, poorly fitted or top-dose-only effect; inactive means flat fitted curve, though single readings scatter.
# Tests used:
# Assay in all cases: Cytotoxic Profiling of Annotated Libraries Using Quantitative High-Throughput Screening (AID 1296008); further: nearly all actives have a fitted effect of over 60% in size
# Settings in all cases: Five cell lines viability, CellTiter-Glo ATP luminescence, 48-72 h; max response: hits give low values
# CRL-7250 = system: CRL-7250
# Outline: (§1)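 Cells exposed to compounds for 48 or 72 hr at 37 degrees Celsius. Viability read as ATP-coupled luminescence with CellTiter-Glo after 10 min at room temperature.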
# HEK293 = system: HEK293
# Outline: as §1
# HaCat = system: HaCat
# Outline: as §1
# Potency means the concentration at half of the fitted maximal effect.
structure (smiles),measurement,setting,value
N#Cc1ccnc(N2C(=O)CC[C@H]2C(=O)N(c2cncc(F)c2)[C@H](C(=O)NC2CC(F)(F)C2)c2ccccc2Cl)c1,max response,CRL-7250,-10.6%
same,Potency,HEK293,3.31 µM (active)
same,max response,HEK293,-9.11%
same,Potency,HaCat,23.4 µM (active)
same,max response,HaCat,-27%
NC1CCC(N[C@@H]2C[C@H]2c2ccccc2)CC1 (stereo partly specified),max response,CRL-7250,1.1%
same,outcome,CRL-7250,inactive
same,max response,HEK293,-15.5% and -3.29%
same,max response,HaCat,-1.71%
same,outcome,HaCat,inactive
CC1(C)OC(=O)C(OCC2CC2)=C1c1ccc(S(C)(=O)=O)cc1,outcome,CRL-7250,inactive
same,outcome,HEK293,inactive
same,outcome,HaCat,inactive
C=C1CC2C3(C)C(OC(C)=O)CC(=O)OC(C)(C)C3C(O)C(OC(C)=O)C2(C)C2C(=O)OC(C)C(=O)C12C (stereo unspecified),max response,CRL-7250,-7.53%
same,outcome,HEK293,inactive
same,max response,HaCat,-15.7%
CC(=O)c1c(C)cc(O)cc1O[C@@H]1O[C@H](CO)[C@@H](O)[C@H](O)[C@H]1O,max response,CRL-7250,-5.78%
same,outcome,HEK293,inactive
same,outcome,HaCat,inactive
C[C@@H]1C[C@H]2[C@@H]3CCC4=CC(=O)C=C[C@]4(C)[C@@]3(F)[C@@H](O)C[C@]2(C)[C@@]1(O)C(=O)COP(=O)(O)O,max response,CRL-7250,-4.68%
same,max response,HEK293,4.74%
O=C1C[C@@H](c2ccc(O)cc2)Oc2cc(O)ccc21,max response,CRL-7250,-9.15%
same,outcome,HEK293,inactive
same,outcome,HaCat,inactive
CC1=C2C(=O)O[C@@H](c3ccoc3)[C@]2(C)CCC1,max response,CRL-7250,-4.96%
same,outcome,CRL-7250,inactive
same,max response,HEK293,-8.51% and 3.13%
same,max response,HaCat,0.193%
Cc1c(-c2ccnn2C)cc(C(=O)NCc2ccc(S(C)(=O)=O)cn2)c(=O)n1-c1cccc(C(F)(F)F)c1,max response,CRL-7250,0.591% and -4.37% and 3.84%
same,outcome,CRL-7250,inactive
same,max response,HEK293,-6.6% [middle of 4 runs]
CCOc1ccc(-c2ccc(Cn3c(CC(C)(C)C(=O)O)c(SC(C)(C)C)c4cc(OCc5ccc(C)cn5)ccc43)cc2)cn1,max response,CRL-7250,-21.1% and -6.16%
same,max response,HEK293,-15.3%
same,outcome,HEK293,inactive
same,max response,HaCat,-15.9% and -11.2%
CN(C)c1cccc(-c2c3c(=O)n(-c4ccccc4Cl)[nH]c3cc(=O)n2C)c1,max response,CRL-7250,3.76%
same,Potency,HEK293,5.88 µM (active)
same,outcome,HEK293,inactive
same,Potency,HaCat,14.8 µM (active)
same,outcome,HaCat,inactive
N#CCc1ccc(O)cc1O[C@@H]1O[C@H](CO)[C@@H](O)[C@H](O)[C@H]1O,outcome,CRL-7250,inactive
same,outcome,HEK293,inactive
same,max response,HaCat,-21.9%
Cc1onc(-c2ccccc2)c1C(=O)N[C@@H]1C(=O)N2[C@@H]1SC(C)(C)[C@@H]2C(=O)O,max response,CRL-7250,4.38%
same,outcome,CRL-7250,inactive
same,max response,HEK293,3.77% and -1.97%
same,max response,HaCat,-3.02% and -31.5%
C[C@@H]1O[C@@H](O[C@H]2[C@H](O[C@H]3CO[C@@H](O[C@H]4CC[C@@]5(C)C(CC[C@]6(C)C5CC[C@]57OC[C@@]8(CC[C@](C)(CO)CC85)[C@H](O)C[C@]76C)C4(C)C)[C@H](O[C@@H]4O[C@H](CO)[C@@H](O)[C@H](O)[C@H]4O)[C@H]3O)O[C@H](CO)[C@@H](O)[C@@H]2O)[C@H](O)[C@H](O)[C@H]1O (stereo partly specified),max response,CRL-7250,-17.3%
same,outcome,HEK293,inactive
same,max response,HaCat,-3.02%
CON(C)C(=O)N1N=C(c2cc(F)ccc2F)S[C@@]1(CCCN)c1ccccc1,max response,CRL-7250,-53.9% and -40.4%
same,Potency,HEK293,0.0046 µM (active)
C[C@]1(O)CC[C@@H]2C(C(=O)O)=CO[C@@H](O[C@@H]3O[C@H](COC(=O)c4ccc(O)cc4)[C@@H](O)[C@H](O)[C@H]3O)[C@@H]21,max response,CRL-7250,2.99%
same,outcome,HEK293,inactive
same,outcome,HaCat,inactive
COC1=Cc2c(nc3n(c2=O)C(C)C(=O)NC3(O)C(C)C)OC=C1 (stereo unspecified),outcome,CRL-7250,inactive
same,outcome,HEK293,inactive
same,max response,HaCat,4.53%
COc1cc(NC(=O)c2ccccn2)ccc1Cl,max response,CRL-7250,4.88%
same,outcome,HEK293,inactive
same,outcome,HaCat,inactive
COc1cccc2c1CCC[C@H]2CN(C)CCc1ccc2ccoc2c1,outcome,CRL-7250,inactive
same,outcome,HEK293,inactive
same,max response,HaCat,3.47%
COc1cc(N2CCC(O)CC2)ccc1Nc1cc(Nc2ccccc2S(=O)(=O)C(C)C)c2cc[nH]c2n1,Potency,CRL-7250,33.1 µM (active)
same,max response,CRL-7250,-7.16%
same,Potency,HEK293,12.8 µM (active) and 11.7 µM (active)
same,Potency,HaCat,8.31 µM (active)
C=C[C@](C)(CC/C=C(\C)C(=O)O)O[C@@H]1OC[C@H](O)[C@H](O)[C@H]1O,max response,CRL-7250,-0.0118%
same,outcome,HEK293,inactive
same,outcome,HaCat,inactive
C=C1CCC2C(C)(C(=O)O)CC(O)CC2(C)C1CC/C(C)=C/C(=O)O (stereo unspecified),max response,CRL-7250,-3.85%
same,outcome,HEK293,inactive
same,max response,HaCat,3.69%
CC(=O)OC1C(O)CC(O[C@@H]2O[C@H](CO)[C@@H](O)[C@H](O)[C@H]2O)C2CCC3C(=O)OC(c4ccoc4)CC3(C)C21 (stereo partly specified),max response,CRL-7250,-4.25%
same,outcome,HEK293,inactive
same,max response,HaCat,-6.02%
O=c1ccn([C@@H]2O[C@H](CO)[C@@H](O)[C@H]2O)c(=O)[nH]1,max response,CRL-7250,-8.67%
same,outcome,HEK293,inactive
same,max response,HaCat,3.94%
CC(C)Nc1cc(-c2c[nH]c(C(=O)N[C@H](CO)c3cccc(Cl)c3)c2)c(Cl)cn1,max response,CRL-7250,-4.72%
same,Potency,HEK293,26.3 µM (active)
same,max response,HEK293,-74.1%
same,Potency,HaCat,2.59 µM (active) and 14.8 µM (active)
OC[C@H]1O[C@@H](n2cnc3c2NC=NC[C@H]3O)C[C@@H]1O,max response,CRL-7250,4.05%
same,outcome,HEK293,inactive
C=C1CCC2(OC1)OC1CC3C4CC=C5CC(O)CC(O[C@@H]6OC[C@@H](O)[C@H](O)[C@H]6O)C5(C)C4CCC3(C)C1(O)C2C (stereo partly specified),outcome,CRL-7250,inactive
same,outcome,HEK293,inactive
same,outcome,HaCat,inactive
CCC[C@@H]1C[C@@H](C(=O)N[C@@H]([C@H]2O[C@H](SC)[C@H](O)[C@@H](O)[C@@H]2O)[C@@H](C)O)N(C)C1,outcome,CRL-7250,inactive
same,outcome,HEK293,inactive
same,outcome,HaCat,inactive
CC(C)N(C[C@H]1O[C@@H](n2cnc3c(N)ncnc32)[C@H](O)[C@@H]1O)C1CC(CCc2nc3ccc(C(C)(C)C)cc3[nH]2)C1 (stereo partly specified),max response,CRL-7250,-0.229%
same,outcome,CRL-7250,inactive
same,Potency,HEK293,7.41 µM (active)
same,max response,HaCat,3.92%
same,outcome,HaCat,inactive
C[C@]1(OC(=O)/C=C/c2ccccc2)C[C@H](O)[C@]2(O)C=CO[C@@H](O[C@@H]3O[C@H](CO)[C@@H](O)[C@H](O)[C@H]3O)C12 (stereo partly specified),outcome,CRL-7250,inactive
same,outcome,HEK293,inactive
same,outcome,HaCat,inactive
CC1C(=O)CC2C3C(O)CC(C(=O)O)C12CC3(C)C (stereo unspecified),outcome,CRL-7250,inactive
same,outcome,HEK293,inactive
same,outcome,HaCat,inactive
CC1OC(OC2C(C)OC(OC3C(OC(=O)/C=C/c4ccc(O)cc4)C(CO)OC(OC4(COC(=O)/C=C/c5ccc(O)cc5)OC(CO)C(O)C4O)C3OC3OCC(O)(CO)C3O)C(O)C2O)C(O)C(O)C1O (stereo unspecified),max response,CRL-7250,-0.0903%
same,outcome,HEK293,inactive
same,outcome,HaCat,inactive
NS(=O)(=O)NCCNc1nonc1C(=Nc1ccc(F)c(Br)c1)NO,max response,CRL-7250,3.38% and -8.95%
same,max response,HEK293,-61.6%
same,outcome,HEK293,inactive
same,max response,HaCat,-46.4%
same,outcome,HaCat,inactive
C=C1C[C@@]23CC[C@@H]4[C@](C)(C(=O)O)CCC[C@@]4(C)C2=CC[C@H]1C3,max response,CRL-7250,-8.72%
same,outcome,HEK293,inactive
same,outcome,HaCat,inactive
COc1ccccc1-n1c(SCC(=O)Nc2nc3ccc(C)cc3s2)nc2c(c1=O)SCC2,max response,CRL-7250,2.47%
same,outcome,HEK293,inactive
same,max response,HaCat,-3.57%
CCN[C@@H]1C[C@H](N)[C@@H](O[C@H]2OC(CN)=CC[C@H]2N)[C@H](O)[C@H]1O[C@H]1OC[C@](C)(O)[C@H](NC)[C@H]1O,max response,CRL-7250,-13%
same,outcome,CRL-7250,inactive
same,max response,HEK293,-0.314%
same,outcome,HaCat,inactive
Cc1nn(C)c2c1C(c1ccc(C(F)(F)F)cc1)C(C#N)=C(N)O2 (stereo unspecified),max response,CRL-7250,4.37%
same,outcome,CRL-7250,inactive
same,max response,HEK293,-4.39% and 2.32%
same,max response,HaCat,-6.13% and -14.3%
C[C@H]1C[C@H]2[C@@H]3CCC4=CC(=O)C=C[C@]4(C)[C@@]3(F)[C@@H](O)C[C@]2(C)[C@@]1(O)C(=O)COP(=O)(O)O,max response,CRL-7250,2.73%
same,outcome,HEK293,inactive
same,outcome,HaCat,inactive
CC(C)CC(=O)n1cc(C(N)=O)c(=O)cc1C(O)c1ccccc1 (stereo unspecified),outcome,CRL-7250,inactive
same,outcome,HEK293,inactive
same,outcome,HaCat,inactive
CC(C)(C)NCC(O)COc1cccc2c1CCCC2=O (stereo unspecified),outcome,CRL-7250,inactive
same,outcome,HEK293,inactive
same,max response,HaCat,-7.74%
CCOC(=O)c1ccc(N(C)c2csc(-c3ccccc3)n2)cc1,max response,CRL-7250,4.84%
same,outcome,HEK293,inactive
same,outcome,HaCat,inactive
COc1c(C)c2c(c(O)c1C/C=C(\C)CC/C=C(\C)CCC(=O)O)C(=O)OC2,max response,CRL-7250,-4.04%
same,outcome,HEK293,inactive
same,outcome,HaCat,inactive
C=C1CCC2C(C)(CO[C@@H]3O[C@H](CO)[C@@H](O)[C@H](O)[C@H]3O)C(O)CCC2(C)C1C(=O)CC1=CCOC1=O (stereo partly specified),max response,CRL-7250,-10.6%
same,outcome,HEK293,inactive
same,outcome,HaCat,inactive
O=C1NC(=Nc2ccccc2F)S/C1=C\c1ccc(C(=O)O)cc1,max response,CRL-7250,-10.7%
same,outcome,HEK293,inactive
same,outcome,HaCat,inactive
C=C(C)C(=O)O[C@H]1C[C@@](C)(OC(C)=O)[C@@]2(O)CC[C@@](C)(O)[C@H](OC(C)=O)[C@@]23OC(=O)C(COC)=C13,max response,CRL-7250,3.52%
same,outcome,HEK293,inactive
same,outcome,HaCat,inactive
CC1(C)C(=O)N2c3ccccc3[C@]3(CC(n4cnc5ccccc5c4=O)C(=O)O3)[C@H]2N1O (stereo partly specified),outcome,CRL-7250,inactive
same,outcome,HEK293,inactive
same,outcome,HaCat,inactive
COC1=CC(=O)C[C@@H](C)[C@]12Oc1cc(OC)cc(OC)c1C2=O,max response,CRL-7250,-2.71%
same,outcome,HEK293,inactive
same,max response,HaCat,-2.69%
CCCC1=CC2=C(CO1)C(=O)C(C)(OC(=O)c1c(C)cc(OC)cc1O)C(O)C2 (stereo unspecified),max response,CRL-7250,-27.1%
same,outcome,HEK293,inactive
same,outcome,HaCat,inactive
Cc1ccc(Sc2cncc3sc(C(N)=O)cc23)cc1,outcome,CRL-7250,inactive
same,outcome,HEK293,inactive
same,max response,HaCat,-4.86%
